Bioassay records from PubChem BioAssay.
POLB inh: inhibitors of human DNA polymerase beta. P06746. Pol beta primer extension/strand displacement, fluorescence kinetic. Potency, µM (doses to about 114 µM), most hits filed as inhibitors. 340,000 tested, 1.3% active. AID 485314
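Enzyme-only controls used 10 nM Pol beta; buffer lacking enzyme served as negative control. Compound preincubated 15 min, then 50 nM substrate added; 0 and 10 min reads at room temperature.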
WRN helicase inh: WRN helicase (human) inhibition. WRN helicase unwinding, fluorescent forked duplex, kinetic. 360,000 tested, 0.46% active. Q14191. Potency, µM (top dose mostly 114 µM), usual class: inhibitors; further: nearly all actives have a fitted effect of over 55% in size
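Enzyme (20 nM final) and test compound sit together 15 min at room temperature before substrate addition. Substrate is a single-forked duplex oligonucleotide (100 nM) labelled with fluorophore and quencher, with 2 mM ATP; helicase unwinding raises red fluorescence, read kinetically.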
Pol iota inh: DNA polymerase iota (human) inhibition; Q9UNA4; 390,000 tested, 1% active; Potency, µM (doses to about 115 µM), hits mostly inhibitors; Pol iota fluorescent replication assay, 10 min
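Pol iota at 10 nM preincubated 15 min with compounds at room temperature; reaction started with fluorescent substrate, 50 nM final. Fluorescence read kinetically at 0 and 10 min; buffer-only wells as negative control.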
POLK inh: inhibitors of human DNA polymerase kappa; Q9UBT6; Potency, µM (series often up to 107 µM), hits mostly inhibitors; AID 588579; 400,000 tested, 0.53% active; purified Pol kappa, fluorescent DNA synthesis assay, 10 min
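Inhibition of 10 nM Pol kappa is measured by a fluorescent read-out at 0 and 10 min following addition of 50 nM substrate (final), with a 15-min room-temperature compound preincubation.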
Pol eta inh: inhibitors of human DNA polymerase eta; AID 588591; 390,000 tested, 1.2% active; recombinant Pol eta, fluorescent DNA replication assay; Potency, µM (highest dose often 114 µM), usual class: inhibitors
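Pol eta (10 nM) was preincubated with compounds for 15 min at room temperature, after which fluorescent replication substrate (50 nM final) was added to start the reaction. Fluorescence was read kinetically at 0 and 10 min.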
FEN1 inhibitor: inhibitors of human flap endonuclease 1 | P39748 | Recombinant FEN1 flap cleavage, fluorescence, 15 min | Potency, µM (series often up to 114 µM), most hits filed as inhibitors | 390,000 tested, 0.35% active | AID 588795; further: nearly all actives have a fitted effect of over 65% in size
Target sequence (P39748 whole entry, looked up): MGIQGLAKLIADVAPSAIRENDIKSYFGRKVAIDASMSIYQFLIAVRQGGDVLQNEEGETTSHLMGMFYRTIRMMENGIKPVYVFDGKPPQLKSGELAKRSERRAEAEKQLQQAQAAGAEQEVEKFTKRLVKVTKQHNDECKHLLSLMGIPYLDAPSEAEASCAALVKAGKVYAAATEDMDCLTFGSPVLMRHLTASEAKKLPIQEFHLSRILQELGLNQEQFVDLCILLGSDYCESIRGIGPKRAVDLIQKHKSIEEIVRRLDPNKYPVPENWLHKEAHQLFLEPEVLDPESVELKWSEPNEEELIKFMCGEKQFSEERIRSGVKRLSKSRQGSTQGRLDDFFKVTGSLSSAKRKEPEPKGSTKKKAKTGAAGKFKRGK
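Nuclease activity of 10 nM FEN1 was measured after 15 min of room-temperature exposure to titrated compounds, by adding 50 nM flap substrate and reading plates at 0 and 15 min.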
Hits are given with their value; . = inactive; ? = inconclusive; / = not tested or not shown; [ ] = remark or other dose. In the library only some 2.4% were active in any assay of this set; here they are far more common. The call rests on the fitted dose curve; in most records, active means well fitted curve in the direction sought with a large enough effect; inconclusive means small, poorly fitted or top-dose-only effect, or another doubt; inactive means no such curve, though single readings can be large; an effect the other way counts as inactive or inconclusive.

SMILES | POLB inh | WRN helicase inh | Pol iota inh | POLK inh | Pol eta inh | FEN1 inhibitor
Cc1sc2cc3c(c(C(=O)c4ccccc4)[n+]2c1C)-c1cccc2cccc-3c12 | ? | .[11.6 µM] | . | . | ? | 39.8µM
C=C1CN(C(C(=O)OC)C(C)C)S(=O)(=O)c2ccc(F)cc21 (stereo not given) | / | / | . | . | / | .
COc1ccc(OCC(O)Cn2c(NCCO)nc3c2c(=O)n(C)c(=O)n3C)cc1 (stereo not given) | . | / | . | . | . | .
CCCCn1c(N)c(N(CC(C)C)C(=O)c2cc(-c3ccco3)nc3ccccc23)c(=O)[nH]c1=O | / | . | 39.8µM | ? | 28.2µM | .
Cc1ccc(S(=O)(=O)NN2C(=O)/C(=C/c3ccc(C(=O)O)cc3)SC2=S)cc1 | . | . | 13µM | ? | . | 50µM
CCOc1ccc(NC(=O)C(=O)NCC(c2cccnc2)N2CCc3ccccc32)cc1 (stereo not given) | . | / | . | . | . | .
COc1ccc(OCC(=O)Nc2ccc3c(c2)nc(CCn2ccccc2=O)n3C)cc1 | ? | .[11.6 µM] | 56.2µM | . | . | .
O=C(NCc1ccco1)c1ccccc1F | ? | . | ? | . | 22.4µM | .
C[C@H]1C(=O)N(S(=O)(=O)c2ccccc2[N+](=O)[O-])[C@H]1c1ccc(-c2ccccc2)cc1 | / | / | ? | . | / | ?
O=C(O)CCCCCN1C(=O)/C(=C\c2ccc(-c3ccc(Cl)cc3)o2)SC1=S | ? | .[11.6 µM] | 35µM | 79µM | ? | .
O=C(N/N=C/c1ccncc1)c1ccc(NC(=O)c2cccc(Cl)c2)cc1 | 8.9µM | . | ? | ? | ? | .
CCc1nnc(N/N=C/c2cc(Br)c(O)cc2O)n1N | . | .[11.6 µM] | 8.9µM | . | . | .
O=S(=O)(Nc1nc(-c2sccc2Cl)cs1)c1cc(Cl)ccc1Cl | 32µM | ? | ? | . | ? | .
O=c1c(C(c2ccc(Br)cc2)c2c(O)nc3n(c2=O)CCCS3)c(O)nc2n1CCCS2 | ? | . | ? | ? | . | .
CCOC(=O)C1(CC2CC2)CCN(Cc2ccc(OC)cc2F)CC1 | 89.1µM | . | . | . | . | .
CC1CC(C)CN(C(=O)COC(=O)c2ccc([N+](=O)[O-])o2)C1 (stereo not given) | / | . | ? | . | 89µM | .
CCOC(=O)N1CCN(C(=O)C2CCN(C(=O)c3ccccc3C)CC2)CC1 | / | 20µM | ? | ? | 32µM | ?
CCCN(CCC)CCNC(=O)c1cc2c(-c3ccc(Cl)cc3)nn(C)c2s1 | 25µM | . | . | . | . | ?
Cc1ncc(CO)c2c1Oc1nc(-c3ccc(F)cc3)nc(SCc3ccc(F)cc3Cl)c1C2 | 50µM | / | . | . | . | .
Cc1cccc(N2C(=O)c3ccc(C(=O)Nc4ccccn4)cc3C2=O)c1 | . | . | . | . | . | .
CCCC[C@H]1CCCO[C@@](C(=O)NCc2ccc(C)o2)(C(F)(F)F)C1 | / | / | . | . | / | .
CCOc1ccc(N=C2NC(=O)S/C2=C\c2ccc(N(C)C)cc2)cc1 | . | ? | ? | . | 79µM | ?
C#CCOCCOCCOCCNc1nc(N2CCN(C(=O)CCCCCCCCCCNC(=O)Cn3cc(CCCCCN)nn3)CC2)nc(N2CCN(C(=O)CCCCCCCCCCNC(=O)[C@@H]([C@H](C)O)n3cc(C)nn3)CC2)n1 | / | . | ? | . | . | ?
COc1ccc(N2C(=O)/C(=C\c3ccco3)N=C2SCC(=O)N(C(C)C)C(C)C)cc1Cl | 56.2µM | . | . | . | . | .
CCOc1ccccc1N1CC(C(=O)N(CC)C2CCS(=O)(=O)C2)CC1=O (stereo not given) | / | .[11.6 µM] | ? | . | 50.1µM | .
SMILES | POLB inh | WRN helicase inh | Pol iota inh | POLK inh | Pol eta inh | FEN1 inhibitor
CC[C@H](C)[C@H](NC(=O)[C@H](CCC(=O)O)NC(=O)[C@H](CO)NC(=O)[C@@H](NC(=O)[C@H](C)N)C(C)C)C(=O)N[C@@H](CCC(N)=O)C(=O)N[C@@H](CC(C)C)C(=O)N[C@@H](CCSC)C(=O)N[C@@H](Cc1cnc[nH]1)C(=O)N[C@@H](CC(N)=O)C(=O)N[C@@H](CC(C)C)C(=O)NCC(=O)N[C@@H](CCCCN)C(=O)N[C@@H](Cc1cnc[nH]1)C(=O)N[C@@H](CC(C)C)C(=O)N[C@@H](C)C(=O)N[C@@H](CO)C(=O)N[C@H](C(=O)N[C@@H](CCC(=O)O)C(=O)N[C@@H](CCCNC(=N)N)C(=O)N[C@@H](CCSC)C(=O)N[C@@H](CCC(N)=O)C(=O)N[C@@H](Cc1c[nH]c2ccccc12)C(=O)N[C@@H](CC(C)C)C(=O)N[C@@H](CCCNC(=N)N)C(=O)N[C@@H](CCCCN)C(=O)N[C@@H](CCCCN)C(=O)N[C@@H](CC(C)C)C(=O)N[C@@H](CCC(N)=O)C(=O)N[C@@H](CC(=O)O)C(=O)N[C@H](C(=O)N[C@@H](Cc1cnc[nH]1)C(=O)N[C@@H](CC(N)=O)C(=O)N[C@@H](Cc1ccccc1)C(=O)O)C(C)C)C(C)C | / | / | / | .[12 µM] | / | /
CCOC(=O)CCCN1CC(O)=C(c2nc(-c3ccc(Cl)cc3)cs2)C1=N | . | . | . | . | . | .
Cn1cc(S(=O)(=O)c2ccccc2)c(=O)c2cc(F)c(N3CCCCCC3)cc21 | . | / | . | . | . | .
c1coc(-c2nc3cc4ccccc4cc3nc2-c2ccco2)c1 | / | / | 8.9µM | 40µM | / | 5.6µM
CC1CCN(C(=O)CSc2nc3ccccc3nc2Cc2ccccc2)CC1 | . | / | . | . | . | ?
COc1cccc(NC(=O)NNC(=O)CCc2ccc(O)c(O)c2)c1 | . | . | 40µM | 25µM | . | .
COc1ccc(Oc2ncc3nc(-c4cccs4)c(=O)n(Cc4cccc(OC)c4)c3n2)cc1 | / | / | / | . | / | /
COc1ccc(C(=O)Nc2cccc(NC(C)=O)c2)cc1OC | 8.91µM | . | ? | ? | ? | .
Cc1ccc(NC(=O)Cn2nnc(C(=O)NCCc3ccccc3)c2N)cc1C | ? | / | 89µM | ? | . | .
CCC(CO)NC(=O)C(=O)Nc1c2c(nn1-c1ccc(F)cc1)CSC2 (stereo not given) | . | / | 89µM | . | . | .
NS(=O)(=O)c1ccc(NNC(=O)c2ccccc2)cc1 | . | . | . | . | . | .
C/C(=C\C(=O)OCCCCCCCCC(=O)O)C[C@@H]1OCC(C[C@H]2O[C@H]2[C@@H](C)[C@H](C)O)[C@@H](O)[C@H]1O (stereo not given in full) | / | / | / | . | / | /
O=C(Cc1cccs1)Nc1nnc(SCc2ccc(Br)cc2)s1 | 31.6µM | .[11.6 µM] | ? | ? | ? | .
CCCN(CCC)CCCNC(=O)c1cc2c(=O)n(C)c3ccccc3c2s1 | . | / | . | . | . | .
CCOC(=O)C(O)(NC(=O)c1cccnc1)C(F)(F)F (stereo not given) | . | . | . | . | . | .
COCC(=O)N1c2nc(-c3ccco3)nn2C2(CCCCC2)[C@@H]2CCCC[C@@H]21 | . | / | . | . | . | .
O=C(CN1C(=O)S/C(=C\c2ccccn2)C1=O)Nc1ccccc1 | . | . | . | . | . | .
C=C1CC[C@@H]2O[C@@]2(C)CC[C@H]2[C@H]1CC2(C)C | / | / | / | .[19.4 µM] | / | /
COCCNC(=S)Nc1ccc2nsnc2c1 | . | . | 20µM | . | . | .
CCOc1cc(/C=N/Nc2nnc(C)n2N)ccc1OC(C)=O | ? | . | 2.8µM | . | . | .
C=C(C)[C@H]1CC=C(CO)CC1 | / | / | / | . | / | /
CCOc1ccccc1N1CCN(CC(=O)N(C2CCCC2)C2CCS(=O)(=O)C2)CC1 (stereo not given) | / | . | . | . | . | .
